Experimental data reported in PubChem BioAssay (NCATS).
Several values for one entry are separate records, joined by “and”; a condition that tells them apart may be missing. Equal entries are not always repeated. Records with an inconclusive call do not appear. The source holds several records for some structures; these can differ, active in one and inactive in another. Activity calls are given as the source filed them. Unless noted, calls follow the shape of the dose curve; as a rule, active = well fitted curve in the direction sought with a large enough effect; inconclusive = small, poorly fitted or top-dose-only effect, or another doubt; inactive = no such curve, though single readings can be large; an effect the other way counts as inactive or inconclusive.

What was measured:
[1] = qHTS assay for small molecule agonists of retinoid X receptor alpha signaling (AID 588544; calls by dose curve;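 as to activation: 0% = DMSO basal wells and 100% = reference agonist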); conditions: HEK293T RXRa-UAS-bla, beta-lactamase reporter, 18 h; 530 nm emission
[2] = target: Retinoic acid receptor RXR-alpha (Homo sapiens) (UniProt P19793); assay: as above
Chain of Retinoic acid receptor RXR-alpha (Homo sapiens) (P19793 whole entry, looked up): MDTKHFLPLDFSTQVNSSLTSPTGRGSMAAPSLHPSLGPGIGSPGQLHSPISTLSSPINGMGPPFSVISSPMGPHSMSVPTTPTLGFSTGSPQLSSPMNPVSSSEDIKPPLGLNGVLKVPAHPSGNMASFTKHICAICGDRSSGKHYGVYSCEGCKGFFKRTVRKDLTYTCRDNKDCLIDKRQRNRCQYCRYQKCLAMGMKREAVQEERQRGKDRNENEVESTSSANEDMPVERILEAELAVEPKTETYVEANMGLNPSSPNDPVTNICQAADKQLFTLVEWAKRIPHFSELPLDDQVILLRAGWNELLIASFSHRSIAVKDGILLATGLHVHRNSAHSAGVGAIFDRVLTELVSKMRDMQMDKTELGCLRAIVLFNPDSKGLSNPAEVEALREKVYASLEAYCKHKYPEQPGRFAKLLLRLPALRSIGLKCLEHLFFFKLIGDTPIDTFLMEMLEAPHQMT

[3] = target: Thyroid hormone receptor beta (Homo sapiens) (UniProt P10828); assay: qHTS assay for small molecule agonists of thyroid hormone receptor beta signaling (AID 588545; calls by dose curve;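 also: 0% = DMSO only and 100% = 10 nM T3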)
Chain of Thyroid hormone receptor beta (Homo sapiens) (P10828 whole entry, looked up): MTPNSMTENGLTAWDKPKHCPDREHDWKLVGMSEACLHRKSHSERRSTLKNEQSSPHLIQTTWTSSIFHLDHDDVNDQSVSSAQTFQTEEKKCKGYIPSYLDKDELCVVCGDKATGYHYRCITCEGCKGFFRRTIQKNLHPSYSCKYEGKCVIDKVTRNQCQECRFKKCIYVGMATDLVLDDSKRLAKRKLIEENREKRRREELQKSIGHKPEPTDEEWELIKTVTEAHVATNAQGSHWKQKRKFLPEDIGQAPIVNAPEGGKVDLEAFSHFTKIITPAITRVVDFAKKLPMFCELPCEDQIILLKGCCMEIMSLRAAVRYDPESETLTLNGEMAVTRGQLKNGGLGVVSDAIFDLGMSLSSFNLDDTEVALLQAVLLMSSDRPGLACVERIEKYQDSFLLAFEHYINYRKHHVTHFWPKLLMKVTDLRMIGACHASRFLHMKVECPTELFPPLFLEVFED
In short: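 Beta-lactamase reporter activity under TR response element control is measured in HEK 293 cells after 18 hrs compound exposure. Signal is ratiometric CCF4 fluorescence, 460/530 nm.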

[4] = qHTS assay for small molecule antagonists of retinoid X receptor alpha signaling (AID 588546; active = well fitted inhibition curve with a large enough effect in the signal ratio, with a control signal flat, not every such curve was filed as active; the % refers to the signal ratio;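 also: cells stimulated with 9-cis-retinoic acid as agonist; % is scaled to controls: 0 for no effect and ±100 for the full control effect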); conditions: HEK293T RXRa-UAS-bla, beta-lactamase ratio, antagonist mode; measured here: W530 green channel, cytotoxicity proxy
In short: (§1)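 Beta-lactamase reporter inhibition, read as CCF4 fluorescence ratio (ex 405, em 460/530 nm) after 2 h at RT. HEK293T UAS-bla cells, 2500/well, were stimulated with 9-cis-RA at 500 or 100 nM final alongside test compound for 18 h at 37 C.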

[5] = target: Retinoic acid receptor RXR-alpha (Homo sapiens) (UniProt P19793); assay: as above; conditions: HEK293T RXRa-UAS-bla, beta-lactamase ratio, antagonist mode
In short: as §1

[6] = qHTS assay for small molecule activators of the p53 signaling pathway (AID 651743; active = well fitted activation curve with a large enough effect in the signal ratio, not every such curve was filed as active; the % refers to the signal ratio; also: series mostly up to about 92 µM; % of control where 0% means no effect); conditions: HCT-116 p53RE-bla, beta-lactamase FRET ratio, 16 h; activation: stronger effect = higher value
In short: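 Reporter: beta-lactamase driven by p53 response elements, stably integrated in HCT-116 cells. Cells seeded at 4,000/well, 5 h preincubation, compound (DMSO) 16 h at 37 C; B/G FRET substrate 2 h RT; fluorescence intensity read.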

[7] = qHTS assay for environmental chemicals that activate the Aryl hydrocarbon Receptor (AhR) signaling pathway (AID 651777); conditions: 1A2-DRE human hepatoma cells, luciferase, 24 h; activation: stronger effect = higher value; also: nearly all actives have a fitted effect of over 15% in size; also: potency is read from the fitted curve at half-maximal effect; as to activation: % of control where 0% means no effect
In short: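 Measured luciferase activity, read 30 min after One-Glo addition at room temperature, from human hepatoma cells bearing a dioxin response element–CYP1A2 promoter reporter and exposed to compound for 24 hr at 37 C.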

[8] = target: Peroxisome proliferator-activated receptor alpha (Homo sapiens) (UniProt Q07869); assay: qHTS assay for small molecule agonists of the peroxisome proliferator-activated receptor alpha (PPARalpha) signaling pathway (AID 651778); conditions: PathHunter PPARalpha complementation, chemiluminescence, 6 h; max response: stronger effect = higher value; also: % of control where 0% means no effect
Chain of Peroxisome proliferator-activated receptor alpha (Homo sapiens) (Q07869 whole entry, looked up, the tested form may be a part): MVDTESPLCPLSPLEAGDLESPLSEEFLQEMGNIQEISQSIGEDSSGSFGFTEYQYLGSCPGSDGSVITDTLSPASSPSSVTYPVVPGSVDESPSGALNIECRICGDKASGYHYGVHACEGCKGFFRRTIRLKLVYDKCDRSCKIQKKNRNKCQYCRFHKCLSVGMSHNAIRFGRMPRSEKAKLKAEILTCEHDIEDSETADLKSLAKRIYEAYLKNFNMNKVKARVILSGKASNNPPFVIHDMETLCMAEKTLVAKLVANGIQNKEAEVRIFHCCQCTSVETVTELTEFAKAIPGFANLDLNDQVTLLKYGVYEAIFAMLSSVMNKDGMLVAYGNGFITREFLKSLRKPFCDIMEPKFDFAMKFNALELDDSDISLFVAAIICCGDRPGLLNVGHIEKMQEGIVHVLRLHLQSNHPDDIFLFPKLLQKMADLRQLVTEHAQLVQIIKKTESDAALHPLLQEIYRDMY
In short: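 Enzyme-fragment complementation assay in which ligand-bound PPARalpha translocates and forms an active enzyme that generates chemiluminescence. Cells were plated overnight, exposed to compound for 6 hr at 37 C, and then given detection reagent for 60 min at room temperature.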

[9] = qHTS assay for small molecule agonists of the antioxidant response element (ARE) signaling pathway measured by Nrf2-dependant transcriptional activity (AID 720636; active = well fitted curve in the direction sought with a large enough effect in the repeat runs; an effect the other way counts as inactive or inconclusive;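 also: HepG2 cells with an ARE-driven luciferase reporter; % of control where 0% means no effect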)
In short: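 In HepG2 cells engineered with an Nrf2-responsive luciferase gene, ARE induction was quantified as luminescence after 16 hr compound treatment at 37 C.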

[10] = qHTS assay for small molecule agonists of the antioxidant response element (ARE) signaling pathway measured by Nrf2-dependant transcriptional activity - cell viability counter screen (AID 720653; active = well fitted curve in the direction sought with a large enough effect in the repeat runs; an effect the other way counts as inactive or inconclusive; also: % is scaled to controls: 0 for no effect and ±100 for the full control effect); conditions: ARE-bla HepG2 viability, CellTiter-Glo ATP luminescence, 16 h; max response: stronger effect = lower value
In short: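 ARE-bla HepG2 cells treated with compounds for 16 h at 37C; this counter screen measures viability as intracellular ATP by CellTiter-Glo luminescence after 30 min at room temperature.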

[11] = qHTS assay for cell viability of HEK293 cells (AID 743288); conditions: ATP luminescence (CellTiter-Glo), 18 h; max response: stronger effect = lower value; also: nearly all actives have a fitted effect of over 50% in size; also: potency is read from the fitted curve at half-maximal effect; as to max response: % is scaled to controls: 0 for no effect and ±100 for the full control effect
In short: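 Viable-cell counts were inferred from luciferase-based ATP content in HEK293 cells seeded at 2,000/well, pre-incubated ≥5 h, then dosed with DMSO-solubilised compounds for 18 h at 37 C.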

[12] = qHTS assay for cell viability of the p53RE-bla HCT-116 cell line (AID 743292); also: % is scaled to controls: 0 for no effect and ±100 for the full control effect; nearly all actives have a fitted effect of over 55% in size
In short: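 Intracellular ATP of p53RE-bla HCT-116 cells measured by luciferase luminescence following 16 h compound incubation at 37 C; DMSO-only wells served as vehicle controls.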

[13] = target: Nuclear receptor subfamily 1 group I member 2 (Rattus norvegicus) (UniProt Q9R1A7); assay: qHTS assay for small molecule activators of the rat pregnane X receptor (rPXR) signaling pathway (AID 651751; call rule not given here; also: 0% is about no effect); conditions: rPXR reporter cells, luciferase (One-Glo), 24 h
Chain of Nuclear receptor subfamily 1 group I member 2 (Rattus norvegicus) (Q9R1A7 whole entry, looked up): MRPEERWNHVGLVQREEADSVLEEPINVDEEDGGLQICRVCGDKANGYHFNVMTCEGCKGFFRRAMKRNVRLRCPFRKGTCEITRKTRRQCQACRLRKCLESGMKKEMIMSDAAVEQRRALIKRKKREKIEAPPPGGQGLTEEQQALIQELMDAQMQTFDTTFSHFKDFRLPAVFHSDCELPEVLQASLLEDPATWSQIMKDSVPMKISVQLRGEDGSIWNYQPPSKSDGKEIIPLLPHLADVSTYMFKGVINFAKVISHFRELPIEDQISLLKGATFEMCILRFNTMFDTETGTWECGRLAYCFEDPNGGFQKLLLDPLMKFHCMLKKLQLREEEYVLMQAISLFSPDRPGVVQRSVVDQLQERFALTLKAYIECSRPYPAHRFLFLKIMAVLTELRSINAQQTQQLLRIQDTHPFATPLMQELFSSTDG

[14] = qHTS assay for small molecule activators of the human pregnane X receptor (PXR) signaling pathway (AID 720659; call rule not given here; also: 0% is about no effect)
[15] = target: Thyroid hormone receptor beta (Homo sapiens) (UniProt P10828); assay: qHTS assay for small molecule antagonists of thyroid hormone receptor beta signaling (AID 588547; active = well fitted inhibition curve with a large enough effect in the signal ratio, with a control signal flat, not every such curve was filed as active; the % refers to the signal ratio; also: potency is read from the fitted curve at half-maximal effect); conditions: TR-UAS-bla HEK293, beta-lactamase ratio, antagonist mode, 18 h
In short: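 TR-UAS-bla GripTite HEK293 cells in 2% charcoal/dextran FBS medium; compounds 0.59 nM to 92 uM with T3 at 0.4nM final, 18 h at 37 C. Beta-lactamase read by CCF4 fluorescence (460/530 nm); Hill fits gave IC50 and efficacy.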

[16] = qHTS assay for small molecule antagonists of peroxisome proliferator-activated receptor delta signaling (AID 588535; active = well fitted inhibition curve with a large enough effect in the signal ratio, with a control signal flat, not every such curve was filed as active; the % refers to the signal ratio;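 as to max response: cells co-treated with a PPAR-delta agonist as stimulator during compound exposure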); conditions: HEK293T PPARd-UAS-bla, beta-lactamase FRET ratio, 18 h; 460 nm channel
In short: (§2)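 Beta-lactamase reporter read-out (405 nm excitation, 460/530 nm emission) after CCF4 loading for 2 hrs at RT. HEK293T PPAR-delta-UAS-bla cells, 2% charcoal/dextran FBS, compounds for 18 hrs at 37 C. Hill fit gave IC50 and efficacy.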

[17] = target: Peroxisome proliferator-activated receptor delta (Homo sapiens) (UniProt Q03181); assay: as above
Chain of Peroxisome proliferator-activated receptor delta (Homo sapiens) (Q03181 whole entry, looked up): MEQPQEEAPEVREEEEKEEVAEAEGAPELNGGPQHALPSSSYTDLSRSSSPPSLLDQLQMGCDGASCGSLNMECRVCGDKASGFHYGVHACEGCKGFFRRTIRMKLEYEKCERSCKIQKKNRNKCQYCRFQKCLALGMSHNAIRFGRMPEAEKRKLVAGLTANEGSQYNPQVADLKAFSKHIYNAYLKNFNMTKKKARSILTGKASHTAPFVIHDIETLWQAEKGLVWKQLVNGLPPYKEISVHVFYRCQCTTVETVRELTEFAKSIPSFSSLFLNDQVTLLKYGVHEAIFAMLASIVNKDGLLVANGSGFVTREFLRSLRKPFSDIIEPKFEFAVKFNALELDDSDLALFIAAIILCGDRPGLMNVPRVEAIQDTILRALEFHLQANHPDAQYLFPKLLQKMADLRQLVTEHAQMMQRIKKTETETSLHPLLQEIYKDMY
In short: as §2

[18] = target: Vitamin D3 receptor (Homo sapiens) (UniProt P11473); assay: qHTS assay for small molecule antagonists of vitamin D receptor signaling (AID 588541; calls by dose curve;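 also: receptor activated by calcitriol during compound treatment; series mostly up to about 77 µM; % is scaled to controls: 0 for no effect and ±100 for the full control effect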)
Chain of Vitamin D3 receptor (Homo sapiens) (P11473 whole entry, looked up): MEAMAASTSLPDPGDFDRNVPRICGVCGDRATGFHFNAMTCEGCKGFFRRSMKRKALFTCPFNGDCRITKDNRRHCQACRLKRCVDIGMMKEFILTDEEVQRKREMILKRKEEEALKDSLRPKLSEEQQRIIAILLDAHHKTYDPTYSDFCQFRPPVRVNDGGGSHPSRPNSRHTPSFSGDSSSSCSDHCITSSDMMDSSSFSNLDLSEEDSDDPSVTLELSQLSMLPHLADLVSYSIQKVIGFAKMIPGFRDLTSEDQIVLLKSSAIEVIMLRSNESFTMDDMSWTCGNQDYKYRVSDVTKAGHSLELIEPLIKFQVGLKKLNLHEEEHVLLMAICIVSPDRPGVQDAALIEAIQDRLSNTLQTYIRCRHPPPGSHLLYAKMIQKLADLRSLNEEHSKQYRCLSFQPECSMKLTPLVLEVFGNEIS
In short: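 VDR-UAS-bla HEK293T cells in 2% charcoal-stripped FBS were stimulated with 1-alpha,25-dihydroxyvitamin D3 (3 nM final) plus compound for 16 h at 37 C. The beta-lactamase CCF4 readout was normalized to 50 nM agonist and DMSO, and Hill fits gave IC50.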

[19] = qHTS assay for small molecule activators of the nuclear factor-kappa B (NF-kB) signaling pathway (AID 651749; active = well fitted activation curve with a large enough effect in the signal ratio; the % refers to the signal ratio; also: series mostly up to about 77 µM; % of control where 0% means no effect); conditions: NF-kB-bla ME-180 cells, beta-lactamase FRET ratio, 16 h; activation: stronger effect = higher value
In short: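 NF-kB-bla ME-180 cells, 2,000/well; 23 nL compound or DMSO pinned; 16 hr, 37C/5% CO2; beta-lactamase FRET read-out.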

[20] = target: Vitamin D3 receptor (Homo sapiens) (UniProt P11473); assay: qHTS assay for small molecule agonists of vitamin D receptor signaling (AID 588543; calls by dose curve;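 also: 0% = DMSO basal and 100% = reference agonist control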)
In short: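 Reporter cells (HEK293T, VDR-UAS-bla) were seeded in medium with 2% charcoal-stripped serum and incubated 5 h, then compounds in concentration series were added for 16 h at 37 °C. Stimulation was scaled between DMSO basal and 50 nM 1α,25-dihydroxyvitamin D3.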

CCOC(=O)CCCCCCCCC(=O)OCC
inactive: Potency [2] | Potency [3] | max response [5] 0.487% | activation [6] -5.93% | activation [7] 0.108% | max response [8] -3.28% | Potency [9] | max response [10] -13.4% | max response [11] -4.17% | Potency [12] | max response [13] 2.58% | outcome [14]
3.8%: max response [1]
-7.52%: max response [4]

c1ccc2cc3c(ccc4ccccc43)cc2c1
inactive: Potency [2] | Potency [3] | max response [5] -3.27% | activity change % (negative = inhibition) [15] -17.7% | max response [8] -0.566% | max response [10] -18.2% | max response [11] -8% | Potency [12]
4.49%: max response [1]
-11.9%: max response [4]

C#CCOC(=O)[C@@H](C)Oc1ccc(Oc2ncc(Cl)cc2F)cc1
-11.8%: max response [1]
-4.05%: max response [4]
inactive: Potency [17] | Potency [18] | Potency [2] | activation [6] -3.45% | activation [7] -1.36% | max response [8] -0.41% | Potency [9] | max response [10] -3.32% | max response [11] -6.8% | Potency [12] | max response [13] -2.33% | outcome [14]
41.4%: max response [16]

CO[Si](OC)(OC)c1ccccc1
44.5%: max response [16]
-3.5%: max response [4]
-13.7%: max response [1]
inactive: Potency [17] | Potency [2] | Potency [3] | activation [19] 0.204% | activation [7] 1.89% | Potency [9] | max response [10] -0.0462% | max response [11] -0.551% | Potency [12] | max response [13] -6.78% | outcome [14]

COc1nc(C)nc(NC(=O)NS(=O)(=O)c2ccccc2OCCCl)n1
11.2%: max response [4]
-8.8%: max response [16]
inactive: Potency [17] | outcome [20] | Potency [3] | max response [5] 20.3% | activity change % (negative = inhibition) [15] 1.88% | activation [19] 0.852% | activation [7] 2.11% | max response [8] 1.06% | Potency [9] | max response [10] 14.8% | max response [11] 6.67% | max response [13] 5.75% | outcome [14]

Cl[Si](Cl)(Cl)c1ccccc1
-15.8%: max response [1]
inactive: Potency [17] | Potency [18] | outcome [20] | Potency [2] | Potency [3] | max response [5] -5.52% | activity change % (negative = inhibition) [15] -0.0742% | activation [6] -5.69% | activation [19] -0.0547% | activation [7] -0.059% | max response [8] -2.31% | Potency [9] | max response [10] -8.94% | max response [11] -13.3% | Potency [12] | max response [13] 1.77% | outcome [14]
-7.94%: max response [4]
13.6%: max response [16]

C=C(C)C(=O)OCCCCCCCCCCCC
-11.6%: max response [1]
-35.9%: max response [16]
-6.86%: max response [4]
inactive: Potency [17] | Potency [18] | Potency [2] | Potency [3] | activity change % (negative = inhibition) [15] 0.53% | activation [6] 1.89% | activation [19] -0.811% | activation [7] 1.15% | max response [8] -1.38% | Potency [9] | max response [10] 11.2% | max response [11] -6.64% | Potency [12] | max response [13] 1.96% | outcome [14]

CC(=O)Nc1ccc(N=Nc2cc(C)ccc2O)cc1
14%: max response [16]
3.3%: max response [1]
inactive: Potency [17] | outcome [20] | Potency [2] | Potency [3] | max response [5] -20.6% | activation [6] -6.18% | activation [19] -1.84% | max response [8] -3.57% | max response [10] 1.65% | max response [11] -16.4% | Potency [12] | max response [13] 1.28%
-4.33%: max response [4]
active: Potency [7] 4.47 µM

CCOC(=O)C(C)Oc1ccc(Oc2cnc3cc(Cl)ccc3n2)cc1 (configuration not stated)
22.1%: max response [4]
inactive: Potency [18] | outcome [20] | max response [5] -14.1% | activation [7] 1.27% | max response [8] 11.2% | max response [10] -11.5% | max response [11] 4.59% | outcome [14]

CCCCOCC(C)O (configuration not stated)
-5.52%: max response [1]
inactive: outcome [20] | Potency [2] | Potency [3] | max response [5] -37.2% and 3.13% | activity change % (negative = inhibition) [15] -39.6% and 0.784% | activation [6] -6.14% | activation [19] 0.734% and -0.5% | activation [7] 1.48% and -0.559% | max response [8] 0.397% and 0.0173% | Potency [9] | max response [10] -1.21% and -1.7% | max response [11] -2.11% | Potency [12] | max response [13] 5.94% and 2.87%
active: Potency [11] 1410 µM
12% and -0.638%: max response [4]

CC(=O)CC(=O)Nc1ccccc1C
inactive: Potency [18] | outcome [20] | Potency [2] | Potency [3] | max response [5] -30.4% | activity change % (negative = inhibition) [15] 7.41% | activation [6] -0.568% | activation [19] -0.183% | activation [7] 3.12% | Potency [9] | max response [10] -6.37% | max response [11] -10.9% | Potency [12]
14.1%: max response [4]
16.5%: max response [1]

CCCCCCCC(=O)Oc1c(Br)cc(C#N)cc1Br
inactive: Potency [18] | Potency [2] | Potency [3] | max response [5] -20.9% | activity change % (negative = inhibition) [15] -2.51% | activation [19] -2.23% | Potency [9] | max response [11] -6.14% | Potency [12] | max response [13] -8.28% | outcome [14]
-14.9%: max response [1]
-5.85%: max response [4]

O=c1[nH]sc2ccccc12
inactive: outcome [20] | Potency [3] | activation [6] -3.28% | activation [19] -1.58% | activation [7] 2.41% | max response [8] -8.62% | max response [10] -17.7% | Potency [12] | outcome [14]
active: Potency [15] 15.8 µM
-44.3%: max response [4]
